In PubChem BioAssay AID504334 (NMMLSC, 2011):

test: yeast AGP1-GFP fluorescence change, single-dose confirmation – cell-based, flow cytometry, S. cerevisiae, cherry pick set 3 (AID 504334);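 note: median GFP fluorescence per well by flow cytometry over the all cells gate; ratio of sample to mean DMSO control signal so DMSO = 100% not 0%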; details: S. cerevisiae AGP1-GFP strain, 3 h, at 10 µM, active compounds read high;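 active = response relative to DMSO over 150%; inconclusive = yeast strain with under 70 recorded events; inactive = the rest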

Percent response vs DMSO, inactive:
Cn1cccc1C(=O)Nc1nc(-c2ccccn2)cs1 99.1%
C/C(=C\C(=O)c1ccccc1)Nc1cccc(O)c1 97.1%
Brc1ccc2ncnc(NCc3ccccc3)c2c1 94.8%
Cc1cccc(Nc2cc(=O)[nH]c(=O)[nH]2)c1 96.8%
CCN(CC)C(=O)Oc1cc(=O)n(C)c2ccccc12 100%
OCc1ccc(O)c2ncccc12 98.8%
COc1ccc(OC)c(N/C(C)=C/C(=O)c2ccccc2)c1 99.8%
Cc1ccc(-c2cc(C(F)F)nc(S(C)(=O)=O)n2)cc1 110%
CSc1ccccc1OCc1cc(C(=O)N2CCN(C)C(c3ccccc3)C2)no1 (stereo not drawn) 101%
CN(C)CCCNc1cc(O)c2ncccc2c1 105%
COc1cccc2c(O)cc(=O)n(C)c12 99.1%
COc1cc(OC)cc(C(=O)Nc2ccc(-c3nc4ccccc4o3)cc2)c1 99.1%
CCCCC(=O)NCCc1cc2c(OC)ccc(OC)c2[nH]c1=O 98.8%
CC(C)Nc1ncnc2ccc(Br)cc12 99.4%
CCN(CC)C(=O)Oc1ccnc2cc(Cl)ccc12 108%
Cc1ccc(NC(=O)O/N=C2\CCCCC2c2ccc([N+](=O)[O-])cc2[N+](=O)[O-])cc1 (stereo not drawn) 100%
Cn1c(NCCCO)nc2c(c1=O)C1(CCCCC1)Cc1ccccc1-2 104%
Cc1nc(Nc2ccc(Br)cc2Br)c([N+](=O)[O-])c(=O)[nH]1 95.4%
